INS-1E GSIS act: GLuc luminescence reporter in INS-1E cells, primary screen for activators of glucose-dependent secretion of insulin; hit rate 0.61% among 370,000; activation, % at 16.6 µM; INS-1E GLuc reporter insulin secretion, 2-3 h;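 active = lowest replicate activation of at least 40%, so every replicate reaches that level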
HIV Env fusion: inhibitors of HIV Env-mediated cell fusion; inhibition, % at 12.3 µM; HeLa-JRFL Env/CEM21 cell fusion, luciferase; hit rate 1.1% among 360,000; AID 651610;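 active = mean replicate inhibition score of at least 50 and every replicate individually at or above 50; inconclusive = only one of the two criteria met; inactive = mean below 50 and not all replicates reaching 50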
Wnt bcat act: activates Wnt/beta-catenin signaling in a reporter cell assay. activator, plate reader. activation, % at 9.35 µM. hit rate 1.2% among 300,000. AID 743398; in the data active = activation above about 30%, passing the limit was not always enough; inconclusive = no clear call, values can overlap the other calls
MITF act: MITF TRPM1 promoter activation in melanoma cells; SK-MEL-5 TRPM1-promoter luciferase, 24 h; % of positive control, neutral wells = 0; activation, % at 12.5 µM; hit rate 0.75% among 300,000;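 active = mean activation of at least 80% with every replicate also reaching 80%; inconclusive = mean reaches 80% but some replicate falls short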
F508del corr: CFTR F508del correction in bronchial cells; hit rate 0.36% among 350,000; CFBE cells, YFP halide quenching; stimulated with forskolin plus potentiator P3; % fluorescence drop versus neutral controls; AID 720511; activity (quench increase), % at 7.58 µM;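 active = mean added fluorescence quench of at least 8% versus neutral control, with both replicates also reaching 8%; inconclusive = only one of the mean or replicate conditions met; inactive = mean below 8% and not both replicates reaching 8%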;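 also: cells transiently co-express mutant CFTR-F508del with the halide-sensitive YFP; corrector assay measuring rescue of mutant channel to the surface after 24 h compound exposure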
Each line names hits and unclear results; the compound was inactive in the other large screens. Rows were chosen to be rich in hits. Some 2.7% of all compounds tested hit in one or more screens of this group.

Cc1cccc(NC(=O)CNC(=O)COc2ccc(-c3ccc(C#N)cc3)cc2)c1C	INS-1E GSIS act 67 (no result: F508del corr)
Cc1ccc(S(=O)(=O)N2CCOCC2)cc1NC(=O)CSc1n[nH]c(N)n1	F508del corr 17.7
Cc1cccc(-c2noc(C3CCCCC3)n2)c1	none (no result: INS-1E GSIS act, Wnt bcat act, F508del corr)
O=C(CN1C(=O)NC2(CCCCCCC2)C1=O)Nc1ccc(Br)cc1	F508del corr 9.1
COc1cccc(S(=O)(=O)N(C)C[C@@H]2Oc3cc(C4=CCCC4)ccc3S(=O)(=O)N([C@H](C)CO)C[C@H]2C)c1	F508del corr 10.7 (no result: Wnt bcat act, MITF act)
S=C(NCc1ccco1)NCC1CCCO1 (stereo not drawn)	F508del corr 10.6
Nc1nn2cc(-c3ccc(Br)cc3)nc2c2ccccc12	Wnt bcat act 44.1
COc1ccc(-c2cc(C(=O)N3CCCC3)no2)cc1	none
COc1cc(C(=O)NCC2CCCO2)ccc1OCc1ccc(Cl)cc1Cl (stereo not drawn)	HIV Env fusion 67.4
CCOC(=O)c1ccc(N2CCOCC2)c(NC(=O)c2c(-c3ccccc3)noc2C)c1	F508del corr 16 (no result: MITF act)
C[C@H](CO)N1C[C@H](C)[C@@H](CN(C)S(=O)(=O)c2ccsc2)OCc2ccccc2-c2c(n(C)c3ccccc23)C1=O	none (no result: Wnt bcat act, MITF act)
OCc1ccc(O)c2ncccc12	none (no result: INS-1E GSIS act, HIV Env fusion, Wnt bcat act, F508del corr)
CCOC(=O)c1c2c(n(C)c1C)C(=O)C(=O)c1ccc(Br)cc1-2	none (no result: INS-1E GSIS act, Wnt bcat act, MITF act, F508del corr)
C[C@@H]1CN([C@H](C)CO)C(=O)c2cccc(NS(=O)(=O)c3cccs3)c2O[C@H]1CN(C)Cc1ccc(C(F)(F)F)cc1	none (no result: Wnt bcat act, MITF act)
COc1ccc(-c2csc3ncnc(N4CCN(S(=O)(=O)c5ccc(C)cc5)CC4)c23)cc1	HIV Env fusion 63
O=C(c1cccc(F)c1)N1C[C@H]2[C@@H](c3ccccc31)[C@H](CO)N2C(=O)c1ccccn1	none (no result: HIV Env fusion, Wnt bcat act, MITF act)
O=C(O)c1ccc2c(c1)C(=O)N(c1ccc(OCc3ccccc3)cc1)C2=O	none (no result: INS-1E GSIS act, MITF act, F508del corr)
CC(C)CN(C(=O)COC(=O)/C=C/c1cccs1)c1c(N)n(Cc2ccccc2)c(=O)[nH]c1=O	INS-1E GSIS act 44
COc1ccc(NC(=O)COC(=O)C23CC4CC(CC(O)(C4)C2)C3)cc1Cl	Wnt bcat act 39.4, MITF act 85.7
C[C@H](CO)N1C[C@H](C)[C@@H](CN(C)C(=O)Nc2cccc3ccccc23)Oc2ccc(NC(=O)Nc3ccc4c(c3)OCO4)cc2C1=O	none (no result: HIV Env fusion, Wnt bcat act, MITF act)
COc1cc(CN2CCc3ccccc3C2)cc([N+](=O)[O-])c1O	none (no result: MITF act)
COc1ccc(CNC(=O)c2cc3c(c(-c4cccc(-c5ccc(C#N)cc5)c4)n2)[C@@H](CCO)N([S@](=O)C(C)(C)C)C3)cc1	F508del corr 12.0 (no result: Wnt bcat act, MITF act)
CN(C)CCCNC(=O)C[C@@H]1CC[C@H]2[C@@H](COc3ccc(NC(=O)c4ccccc4F)cc3C(=O)N2C)O1	none (no result: HIV Env fusion, Wnt bcat act, MITF act)
Cc1[nH]c2ccccc2c1SCC(=O)N1CCCc2ccccc21	HIV Env fusion 69 (no result: INS-1E GSIS act)
O=C(Nc1nc2ccccc2n1CCOc1ccc(Cl)cc1)c1ccco1	none (no result: INS-1E GSIS act, HIV Env fusion, MITF act)
O=C(Nc1ccc(S(=O)(=O)N2CCN(Cc3ccccc3)CC2)cc1)c1cnccn1	HIV Env fusion 95.2 (no result: INS-1E GSIS act, Wnt bcat act, F508del corr)
O=C(NC(=S)Nc1ccc(Br)cn1)c1cncc(Br)c1	none (no result: INS-1E GSIS act, Wnt bcat act, F508del corr)
Cc1cc(C)cc(NC(=O)c2sc3nc(C)cc(C)c3c2N)c1	none
CCCCc1c(-c2ccccc2OC)ncn1Cc1cc(F)ccc1F	none (no result: MITF act)
CCC(=O)N[C@H]1CC[C@H](CCNS(=O)(=O)c2ccc(Cl)cc2)O[C@@H]1CO	none (no result: Wnt bcat act, MITF act)
CCNC(=O)C[C@@H]1CC[C@H](NC(=O)C2CCOCC2)[C@@H](CO)O1	none (no result: Wnt bcat act, MITF act)
c1coc(CSc2ncnc3c2oc2ccccc23)c1	Wnt bcat act 35 (no result: INS-1E GSIS act, MITF act)
COc1ccc(NC(=S)c2ccccc2)cc1	MITF act 83.1 (no result: F508del corr)
CC(=O)OCCN1c2ccccc2Sc2cnccc21	HIV Env fusion inconclusive (no result: MITF act)
Cc1ccccc1/C(N)=N/OC(=O)/C=C/c1ccccc1	Wnt bcat act 77.1 (no result: INS-1E GSIS act, F508del corr)
CSc1ccc(/C=C/C(=O)c2ccc(NC(=O)C(C)C)cc2)cc1	none (no result: INS-1E GSIS act, HIV Env fusion, Wnt bcat act, F508del corr)
Cc1ccc2c(c1)[C@H]1[C@H](CO2)[C@H](c2ccccc2)[C@]2(C)C(=O)N(CC3CCCO3)CC(=O)N12 (stereo partly drawn)	HIV Env fusion 110
Cc1ccc(N(C)S(=O)(=O)c2ccc(-c3cnc(C4CC4)o3)cc2)cc1	F508del corr 8.3
CCCC#Cc1ccc2c(c1)O[C@H](CN(C)C(=O)C1CC1)[C@@H](C)CN([C@@H](C)CO)S2(=O)=O	none (no result: Wnt bcat act, MITF act)

Assay outcomes as filed in PubChem.
